The list shows a part of the results.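 How the source made its calls: active means mean activity change at or below -40%, meaning activation of 40% or more, at 20 µM; inactive means the rest.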
target: Apoptotic protease-activating factor 1 (Homo sapiens) (UniProt O14727); experiment: enhancers of apoptosome-driven caspase-3 activity – biochemical, fluorescence, DEVD-Rh110, 20 µM, confirmation (AID 504617); conditions: reconstituted apoptosome caspase-3 activity, at 20 µM, active compounds read low
Sequence (O14727 whole entry, looked up): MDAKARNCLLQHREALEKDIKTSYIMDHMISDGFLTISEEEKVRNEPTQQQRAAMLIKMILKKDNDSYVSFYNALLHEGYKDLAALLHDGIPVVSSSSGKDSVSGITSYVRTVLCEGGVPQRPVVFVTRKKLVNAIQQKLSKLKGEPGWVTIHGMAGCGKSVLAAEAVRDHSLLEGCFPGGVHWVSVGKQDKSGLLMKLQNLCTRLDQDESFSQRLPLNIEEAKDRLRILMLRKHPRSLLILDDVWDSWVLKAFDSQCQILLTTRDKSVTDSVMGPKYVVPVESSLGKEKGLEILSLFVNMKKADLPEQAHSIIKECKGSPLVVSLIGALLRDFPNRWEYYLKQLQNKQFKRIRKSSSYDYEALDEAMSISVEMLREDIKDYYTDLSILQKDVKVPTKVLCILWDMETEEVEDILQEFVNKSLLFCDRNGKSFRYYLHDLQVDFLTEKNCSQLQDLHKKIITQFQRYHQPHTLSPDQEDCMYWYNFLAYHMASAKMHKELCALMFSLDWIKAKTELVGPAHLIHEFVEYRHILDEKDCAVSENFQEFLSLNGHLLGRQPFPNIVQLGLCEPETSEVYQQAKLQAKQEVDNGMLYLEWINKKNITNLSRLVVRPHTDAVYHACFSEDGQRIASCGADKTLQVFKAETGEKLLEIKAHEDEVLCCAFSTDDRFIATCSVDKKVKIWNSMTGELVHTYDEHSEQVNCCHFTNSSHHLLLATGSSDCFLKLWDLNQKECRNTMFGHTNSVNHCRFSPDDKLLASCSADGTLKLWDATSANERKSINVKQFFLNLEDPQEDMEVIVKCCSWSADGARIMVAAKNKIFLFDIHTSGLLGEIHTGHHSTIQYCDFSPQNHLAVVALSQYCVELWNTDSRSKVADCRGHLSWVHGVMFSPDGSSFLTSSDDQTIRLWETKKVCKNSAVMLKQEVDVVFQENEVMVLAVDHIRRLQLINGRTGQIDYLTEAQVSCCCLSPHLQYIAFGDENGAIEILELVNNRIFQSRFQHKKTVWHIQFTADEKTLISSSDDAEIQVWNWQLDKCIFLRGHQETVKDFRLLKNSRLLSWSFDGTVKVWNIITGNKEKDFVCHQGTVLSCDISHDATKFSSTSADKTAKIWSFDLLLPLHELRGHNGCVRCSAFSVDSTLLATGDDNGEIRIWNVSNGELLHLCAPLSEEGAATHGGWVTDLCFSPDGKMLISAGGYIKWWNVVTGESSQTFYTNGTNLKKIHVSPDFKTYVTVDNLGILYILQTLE

Activity change, negative = activation, inactive:
CC(C)OCCCNC(=S)N1CCC(C(=O)c2ccc3c(c2)OCCO3)CC1 17.5%, Nc1cc(C(F)(F)F)ccc1N1CCOCC1 16.7%, COc1cc(C2C(C#N)=C(N)Oc3n[nH]c(-c4ccccn4)c32)cc(OC)c1OC (stereo unspecified) 16.8%, Cc1ccc(S(=O)(=O)N2CCOCC2)cc1C(=O)NC(=S)N(Cc1ccccc1)C(C)C 16.4%, O=[N+]([O-])c1ccc2nc(-c3ccccn3)[nH]c2c1 9.21%, O=C(Nc1cccc(C(F)(F)F)c1)c1cnccn1 14.9%, COc1ccc(S(=O)(=O)N2CCCCC2)cc1NC(=O)c1cc([N+](=O)[O-])ccc1N1CCOCC1 13.5%, CCOCCc1c(O)nc(SCC(=O)NCc2ccco2)[nH]c1=O 7%, Cc1nn(CC(=O)Nc2ccc(C#N)cc2)c(C)c1[N+](=O)[O-] -10.5%, COC(CNC(=O)Cn1ncc2ccsc2c1=O)OC 10.8%, O=C(CCc1ccccc1)NNC(=O)c1ccc(Br)cc1 5.47%, CC(=O)NC(=S)NNC(=O)c1ccc(Br)cc1 17.7%, Brc1ccc(/C=N/N2CCN(C3c4ccccc4-c4ccccc43)CC2)s1 4.14%, O=C(CN1C(=O)C2C3C=CC(C3)C2C1=O)NCCc1ccccc1Cl (stereo unspecified) 10.8%, Cc1ccc(Nc2nc(CSc3nnc(-c4ccncc4)n3-c3ccccc3C)cs2)cc1 26.5%, COC(=O)C(C)N(C#N)c1nc(C)nc(C)n1 (stereo unspecified) 10.4%, O=C(Nc1cccc(-c2nc3ccccc3[nH]2)c1)c1ccc(C(=O)Nc2cccc(-c3nc4ccccc4[nH]3)c2)cc1 -23.1%, CC(=O)CCC(=O)c1ccc2ccccc2c1 13.2%, Cc1ccc(S(=O)(=O)c2c(N)n(C)c3nc4ccccc4nc23)cc1 18.5%, C=CCNC(=O)c1ccc(C)c(Br)c1 5.25%, COc1cccc(C(=O)Nc2ccc(N3CCCC3)cc2)c1 7.29%

Source: PubChem BioAssay AID504617 (Sanford-Burnham Center for Chemical Genomics, 2011)
